This note sets out measurements from ChEMBL document CHEMBL1201862, “PubChem BioAssay data set” (2004).

Structures are written as SMILES. About 4,000 (1%) of roughly 390,000 compounds were called active. Inconclusive results (about 7%) are left out. The calls are words filed in the database; no cut-off is given here. The entries come from a sample that favours actives as a whole.

The target in this assay is T1, DNA polymerase iota (Homo sapiens) (UniProt Q9UNA4).
T1 sequence (whole entry): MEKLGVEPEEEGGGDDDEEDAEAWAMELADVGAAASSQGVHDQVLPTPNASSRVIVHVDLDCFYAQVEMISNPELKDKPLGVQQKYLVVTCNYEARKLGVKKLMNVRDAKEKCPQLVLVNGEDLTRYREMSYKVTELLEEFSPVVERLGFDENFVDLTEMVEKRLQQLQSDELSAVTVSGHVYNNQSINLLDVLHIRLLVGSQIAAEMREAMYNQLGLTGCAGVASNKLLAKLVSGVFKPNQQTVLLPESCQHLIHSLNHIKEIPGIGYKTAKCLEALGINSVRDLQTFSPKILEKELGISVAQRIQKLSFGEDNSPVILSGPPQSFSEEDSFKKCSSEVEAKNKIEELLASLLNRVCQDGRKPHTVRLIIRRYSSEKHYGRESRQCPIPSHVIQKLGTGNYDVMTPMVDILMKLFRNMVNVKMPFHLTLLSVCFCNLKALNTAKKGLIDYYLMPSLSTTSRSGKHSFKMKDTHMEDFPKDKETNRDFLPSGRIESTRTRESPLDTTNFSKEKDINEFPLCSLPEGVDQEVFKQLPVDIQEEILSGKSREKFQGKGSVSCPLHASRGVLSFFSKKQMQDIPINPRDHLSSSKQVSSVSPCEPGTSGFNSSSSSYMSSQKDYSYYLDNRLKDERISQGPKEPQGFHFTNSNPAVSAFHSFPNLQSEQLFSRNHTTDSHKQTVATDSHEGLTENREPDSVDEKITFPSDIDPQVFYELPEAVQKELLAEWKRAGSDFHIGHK
Briefly: qHTS for Inhibitors of Polymerase Iota. [Related pubchem assays (depositor defined):AID588623]. The assay is classed as functional. In general terms: Quantitative high-throughput screening tests each substance at several concentrations.
`COc1ccc(OC)c(/C=C/c2cccc3c2N(CCCCI)C=S3/C=C/c2cc(OC)ccc2OC)c1` (configuration not stated): the Potency was 70.8 µM (active).

Take `Cl.NC(CCC(=O)O)C(=O)O` (configuration not stated): the Potency entry was “inactive”.
